Active and inactive are the calls of the source.
How the values were obtained:
[1] = E. coli DRC41 culture turbidity changes, primary screen, E. coli filamentation inducer project, strain DRC41, OD650, 48 h (AID 1152);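 further: E. coli MC1000 strain DRC41 lacking acrAB efflux pump and sulA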; details: E. coli DRC41 (acrAB sulA), higher = more signal, called active from +8 up or from −8 down
[2] = small-molecule binders of probe aLefty1, primary screen, biochemical, small-molecule microarray, 635/667 nm fluorescence (AID 1153); details: higher = more signal;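 further: score merges spot fluorescence with signal-to-noise ratio from the scanned slide images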
[3] = PSAC antagonists in infected red cells, primary screen, cell-based, P. falciparum Indochina, OD700, 1 h (AID 1154); details: P. falciparum Indochina infected RBC osmotic lysis, higher = more signal, called active from +8 up or from −8 down
[4] = PSAC antagonists in infected red cells, primary screen, cell-based, P. falciparum Indochina, OD700, 2 h (AID 1155);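 further: lysis reports solute entry through the parasite surface anion channel PSAC; channel blockers reduce lysis of infected cells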; details: P. falciparum Indochina infected erythrocytes, osmotic lysis OD700; higher = more signal, called active from +8 up or from −8 down
[5] = osmotic lysis modulators in infected erythrocytes, primary screen, PSAC antagonist project, cell-based, P. falciparum Indochina, OD700, 3 h (AID 1156); details: higher = more signal, called active from +8 up or from −8 down
[6] = PSAC antagonists in infected red cells, primary screen, cell-based, P. falciparum Indochina, OD700, 18 h (AID 1157); details: P. falciparum Indochina infected erythrocytes, osmotic lysis OD700, 18 h; higher = more signal, called active from +8 up or from −8 down
[7] = modulators of S6 phosphorylation in cells, primary screen, cell-based, A549, cytoblot, luminescence, serum-stimulated (AID 1158); details: A549 phospho-S6 cytoblot, 5 h, higher = more signal;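 further: serum-stimulated A549 lung adenocarcinoma cells; signal is phosphorylated S6 detected by cytoblot immunostaining with HRP secondary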
[8] = target: NADPH oxidase 2 (Homo sapiens) (UniProt P04839); test: NOX2-dependent H2O2 signal modulators, primary screen, NOX inhibitor project, cell-based, HEK293-NOX2, PMA-stimulated, Amplex Red fluorescence (AID 1159); details: 45 min, higher = more signal, called active from +8 up or from −8 down; further: test concentration not given here
[9] = target: NADPH oxidase 4 (Homo sapiens) (UniProt Q9NPH5); test: NOX4-dependent H2O2 signal modulators, primary screen, NOX inhibitor project, cell-based, HEK293-NOX4, tetracycline-induced, Amplex Red fluorescence (AID 1160); details: 45 min, higher = more signal, called active from +8 up or from −8 down
[10] = target: NADPH oxidase 5 (Homo sapiens) (UniProt Q96PH1); test: NOX5-dependent H2O2 signal modulators, primary screen, NOX inhibitor project, cell-based, HEK293-NOX5, Amplex Red fluorescence (AID 1161); details: HEK293-NOX5, ionomycin, 45 min, higher = more signal
[11] = A549 cell viability effects, profiling panel, calcein-AM fluorescence, 48 h, basal (AID 1162); details: higher = more signal; further: test concentration not given here
[12] = adipocyte viability effects, profiling panel, cell-based, 3T3-L1 adipocytes, calcein-AM fluorescence, 48 h, basal (AID 1163); details: 3T3-L1 adipocytes viability, higher = more signal; further: test concentration not given here
[13] = HepG2 cell viability effects, profiling panel, calcein-AM fluorescence, 48 h, basal (AID 1164); details: higher = more signal; further: test concentration not given here
[14] = MM1S cell viability effects, profiling panel, calcein-AM fluorescence, 48 h, basal (AID 1165); details: higher = more signal;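 further: viability of MM1S multiple myeloma cells under basal unstimulated conditions; test concentration not given here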
[15] = basal RPMI8226 viability, no added stimulus, profiling panel, cell-based, calcein-AM fluorescence, 48 h, PK04 Diversity Set (AID 1166); details: RPMI8226 myeloma viability, higher = more signal;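 further: cells grown under basal conditions without added stimulus; test concentration not given here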
[16] = basal HepG2 mitochondrial membrane potential changes, profiling panel, cell-based, JC-1 fluorescence, 24 h, 100 nL compound (AID 1167); details: higher = more signal; further: test concentration not given here
[17] = basal 3T3-L1 adipocyte mitochondrial potential changes, profiling panel, cell-based, JC-1 fluorescence, 3T3-L1 adipocytes, 24 h, 100 nL compound (AID 1168); details: JC-1 mitochondrial fluorescence, higher = more signal, called active from +8 up or from −8 down; further: test concentration not given here
[18] = basal RPMI8226 mitochondrial membrane potential changes, profiling panel, cell-based, JC-1 fluorescence, 24 h, 100 nL compound (AID 1169); details: RPMI8226 myeloma, JC-1 mitochondrial potential fluorescence, higher = more signal; further: test concentration not given here
[19] = basal MM1S mitochondrial membrane potential changes, profiling panel, cell-based, JC-1 fluorescence, 24 h, 100 nL compound (AID 1170); details: higher = more signal; further: test concentration not given here
[20] = A549 lung cancer cell viability effects, profiling panel, resazurin fluorescence, 24 h, PK04 Diversity Set (AID 1171); details: higher = more signal, called active from +8 up or from −8 down; further: test concentration not given here

NADPH oxidase 2 (Homo sapiens), sequence (P04839 whole entry, looked up): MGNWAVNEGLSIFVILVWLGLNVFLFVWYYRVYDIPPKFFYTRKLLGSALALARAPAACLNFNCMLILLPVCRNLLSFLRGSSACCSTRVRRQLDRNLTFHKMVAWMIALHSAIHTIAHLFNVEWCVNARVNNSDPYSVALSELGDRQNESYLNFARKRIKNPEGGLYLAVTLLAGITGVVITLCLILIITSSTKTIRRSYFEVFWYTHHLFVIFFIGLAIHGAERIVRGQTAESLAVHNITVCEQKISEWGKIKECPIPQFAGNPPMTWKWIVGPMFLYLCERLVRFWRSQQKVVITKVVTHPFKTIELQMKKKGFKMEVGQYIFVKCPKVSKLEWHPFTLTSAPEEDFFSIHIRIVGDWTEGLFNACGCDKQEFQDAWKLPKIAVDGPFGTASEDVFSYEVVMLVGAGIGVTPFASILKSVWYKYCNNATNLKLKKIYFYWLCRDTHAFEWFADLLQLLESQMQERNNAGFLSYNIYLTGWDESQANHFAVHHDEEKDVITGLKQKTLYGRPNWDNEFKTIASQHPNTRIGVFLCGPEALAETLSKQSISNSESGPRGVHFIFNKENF
NADPH oxidase 5 (Homo sapiens), sequence (Q96PH1 whole entry, looked up): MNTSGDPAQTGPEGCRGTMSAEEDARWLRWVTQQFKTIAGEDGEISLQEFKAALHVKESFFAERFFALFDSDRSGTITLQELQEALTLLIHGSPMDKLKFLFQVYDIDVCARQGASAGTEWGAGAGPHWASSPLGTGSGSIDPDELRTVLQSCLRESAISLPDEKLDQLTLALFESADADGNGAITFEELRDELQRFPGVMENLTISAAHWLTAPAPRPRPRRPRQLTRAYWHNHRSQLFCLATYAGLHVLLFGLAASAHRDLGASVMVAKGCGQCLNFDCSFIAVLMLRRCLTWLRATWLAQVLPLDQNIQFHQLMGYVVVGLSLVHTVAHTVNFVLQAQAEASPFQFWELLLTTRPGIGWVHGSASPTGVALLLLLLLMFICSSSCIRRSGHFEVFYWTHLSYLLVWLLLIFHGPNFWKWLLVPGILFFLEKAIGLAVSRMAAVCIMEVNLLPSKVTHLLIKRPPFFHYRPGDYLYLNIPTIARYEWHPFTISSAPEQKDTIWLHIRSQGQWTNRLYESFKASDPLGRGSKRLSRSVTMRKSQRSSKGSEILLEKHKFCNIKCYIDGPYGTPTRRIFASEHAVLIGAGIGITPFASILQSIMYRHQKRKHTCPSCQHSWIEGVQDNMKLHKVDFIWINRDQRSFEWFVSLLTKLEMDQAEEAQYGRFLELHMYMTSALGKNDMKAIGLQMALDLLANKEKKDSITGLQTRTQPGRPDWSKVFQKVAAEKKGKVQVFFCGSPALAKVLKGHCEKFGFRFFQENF
NADPH oxidase 4 (Homo sapiens), sequence (Q9NPH5 whole entry, looked up): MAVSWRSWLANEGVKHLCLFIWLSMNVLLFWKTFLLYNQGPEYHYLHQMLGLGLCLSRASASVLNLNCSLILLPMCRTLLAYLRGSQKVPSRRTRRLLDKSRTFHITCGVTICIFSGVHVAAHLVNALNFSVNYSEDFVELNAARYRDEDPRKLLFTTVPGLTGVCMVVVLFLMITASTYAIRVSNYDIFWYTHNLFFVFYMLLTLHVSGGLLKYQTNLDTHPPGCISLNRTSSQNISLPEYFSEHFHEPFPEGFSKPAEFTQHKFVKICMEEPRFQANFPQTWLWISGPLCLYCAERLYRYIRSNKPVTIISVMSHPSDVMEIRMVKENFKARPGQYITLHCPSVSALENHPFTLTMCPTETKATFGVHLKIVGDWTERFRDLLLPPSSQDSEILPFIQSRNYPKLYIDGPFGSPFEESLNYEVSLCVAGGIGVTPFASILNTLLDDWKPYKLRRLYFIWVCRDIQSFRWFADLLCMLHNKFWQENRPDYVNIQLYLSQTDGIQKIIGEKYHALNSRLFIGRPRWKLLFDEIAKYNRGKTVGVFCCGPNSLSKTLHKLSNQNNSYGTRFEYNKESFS

| SMILES | z-score [1] | composite z-score [2] | z-score [3] | z-score [4] | z-score [5] | z-score [6] | z-score [7] | z-score [8] | z-score [9] | z-score [10] | z-score [11] | z-score [12] | z-score [13] | z-score [14] | z-score [15] | z-score [16] | z-score [17] | z-score [18] | z-score [19] | z-score [20] |
| --- | --- | --- | --- | --- | --- | --- | --- | --- | --- | --- | --- | --- | --- | --- | --- | --- | --- | --- | --- | --- |
| CCN1C(=O)[C@H]2[C@H]3[C@H](O)[C@H](O)CC(=NOCC=C(C)CCC=C(C)C)[C@@H]3CC[C@H]2C1=O | -1.27 (inactive) | -0.22 | 1.17 (inactive) | 0.579 (inactive) | 0.0742 (inactive) | 0.134 (inactive) | -0.23 | 1.56 (inactive) | 0.207 (inactive) | -1.06 | -0.0234 | 0.28 | -0.196 | -0.701 | 0.203 | -0.731 | -1.56 (inactive) | -0.321 | 0.355 | 0.298 (inactive) |
| CCOC(=O)CCN1C(=O)[C@H]2[C@H]3[C@H](O)[C@H](O)CC(=NNC(=O)OCC)[C@H]3CC[C@H]2C1=O | -0.793 (inactive) | -0.0611 | 3.88 (inactive) | 0.635 (inactive) | 1 (inactive) | 1.07 (inactive) | -0.242 | 0.415 (inactive) | -0.702 (inactive) | -4.72 | -1.19 | 0.895 | -0.418 | -2.14 | -3.78 | -0.357 | -1.19 (inactive) | -0.541 | 0.0724 | -0.698 (inactive) |
| O=C1C=C[C@@H](O)[C@@H]2[C@@H]3C(=O)N(C4CCCCC4)C(=O)[C@@H]3CC[C@@H]12 | -0.188 (inactive) | -0.0501 | 0.0831 (inactive) | -0.0709 (inactive) | -0.446 (inactive) | 0.0822 (inactive) | -0.493 | 0.33 (inactive) | 0.563 (inactive) | -0.266 | -0.0763 | 0.351 | -0.602 | -1.88 | -2.19 | 1.23 | -0.58 (inactive) | -0.733 | -1.54 | 0.269 (inactive) |
| CC(CCN1CCCc2nc(C)c(C)cc21)=NOC[C@@H](O)COCc1ccco1 | 0.768 (inactive) | 1.95 | 3.52 (inactive) | 0.281 (inactive) | 0.453 (inactive) | 0.22 (inactive) | -0.815 | -0.869 (inactive) | -0.583 (inactive) | -0.144 | 0.604 | 0.827 | -0.496 | -1.31 | -0.441 | -1.46 | -0.126 (inactive) | 0.0583 | -0.0723 | 0.287 (inactive) |
| COCOc1ccc(Br)cc1C(=O)C=Cc1ccc2c(c1)OCO2 | 0.677 (inactive) | -0.103 | 8.25 (active) | -0.0749 (inactive) | 0.365 (inactive) | -1.11 (inactive) | 0.835 | 0.187 (inactive) | 0.138 (inactive) | -1.03 | -0.206 | -0.342 | -2.2 | -3.48 | -3.81 | 1.28 | 0.0274 (inactive) | -1.12 | -2.71 | -1.56 (inactive) |
| CCN1C(C)=C(C(=O)OC)[C@@H](c2ccccc2)N2C(=O)[C@](O)(C(=O)OC)CC(C(C)=O)=C12 | -0.0844 (inactive) | -0.22 | 0.725 (inactive) | 0.893 (inactive) | 0.62 (inactive) | 0.195 (inactive) | 0.825 | 0.188 (inactive) | 0.724 (inactive) | 0.697 | 0.836 | -0.697 | 0.634 | 0.339 | 0.791 | 0.93 | 0.935 (inactive) | 0.138 | 0.146 | -0.256 (inactive) |
| C[C@H]1CC[C@@H](C(=O)O)N[C@@H]1c1cccc(N2CCCC2=O)c1 | 1.04 (inactive) | -0.103 | 0.162 (inactive) | 0.677 (inactive) | 0.121 (inactive) | 0.125 (inactive) | 0.42 | -0.207 (inactive) | 0.00437 (inactive) | 0.682 | 0.594 | -0.115 | 0.652 | 0.149 | -1.12 | 1.66 | 0.574 (inactive) | 0.468 | -0.436 | 0.0065 (inactive) |
| CC(=O)OC[C@H]1O[C@H](C#CCCc2ccccc2)C=C[C@@H]1OC(C)=O | -0.2 (inactive) | 0.233 | 1.43 (inactive) | 0.317 (inactive) | 0.182 (inactive) | 0.148 (inactive) | -0.427 | -1.58 (inactive) | 1.39 (inactive) | 1.07 | 0.233 | 0.292 | -0.207 | -3.49 | -2.48 | -0.972 | -0.282 (inactive) | -0.353 | -1.11 | -0.182 (inactive) |

— PubChem BioAssay
